Bioassay records: PubChem, several laboratories
GC-B act: human GC-B receptor activators, primary screen, HEK293 GC-B cells, cGMP TR-FRET, EC30 CNP | Atrial natriuretic peptide receptor 2 (Homo sapiens), P20594 | 0% at EC30 CNP, 100% saturating CNP | activation, % at 10 µM | 370,000 tested, 0.11% active;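 active = activation at 10 µM reaching about 35% in either raw or pattern-adjusted values, limit read from the data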
Target sequence (P20594 whole entry, looked up): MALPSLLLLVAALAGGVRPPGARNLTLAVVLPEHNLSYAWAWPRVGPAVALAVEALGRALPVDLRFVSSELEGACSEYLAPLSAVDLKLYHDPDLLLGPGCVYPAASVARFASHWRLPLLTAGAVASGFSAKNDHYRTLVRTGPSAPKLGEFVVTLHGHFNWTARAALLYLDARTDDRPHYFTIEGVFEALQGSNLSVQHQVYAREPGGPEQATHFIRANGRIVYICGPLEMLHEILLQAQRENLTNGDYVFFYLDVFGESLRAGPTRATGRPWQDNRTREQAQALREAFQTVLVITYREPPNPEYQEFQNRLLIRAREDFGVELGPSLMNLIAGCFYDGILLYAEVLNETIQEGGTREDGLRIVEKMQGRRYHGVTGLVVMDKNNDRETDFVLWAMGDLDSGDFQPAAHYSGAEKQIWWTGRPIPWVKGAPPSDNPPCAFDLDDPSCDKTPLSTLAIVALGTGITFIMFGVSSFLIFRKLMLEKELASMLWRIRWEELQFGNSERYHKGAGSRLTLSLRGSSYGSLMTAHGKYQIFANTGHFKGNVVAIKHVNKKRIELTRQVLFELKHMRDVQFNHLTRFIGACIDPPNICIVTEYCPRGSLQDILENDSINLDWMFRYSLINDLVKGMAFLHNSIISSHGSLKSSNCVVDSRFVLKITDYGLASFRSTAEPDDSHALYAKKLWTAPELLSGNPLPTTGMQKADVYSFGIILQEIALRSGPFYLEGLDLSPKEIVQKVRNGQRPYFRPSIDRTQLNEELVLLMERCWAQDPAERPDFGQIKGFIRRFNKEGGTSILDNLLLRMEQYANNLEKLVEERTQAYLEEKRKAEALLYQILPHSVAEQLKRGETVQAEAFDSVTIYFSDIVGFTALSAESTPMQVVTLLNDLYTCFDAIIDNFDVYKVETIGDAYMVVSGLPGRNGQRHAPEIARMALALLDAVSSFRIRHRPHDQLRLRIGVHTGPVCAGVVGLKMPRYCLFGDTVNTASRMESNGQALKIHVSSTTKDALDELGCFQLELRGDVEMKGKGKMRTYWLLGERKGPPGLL
TAG inh: inhibitors of triacylglycerol accumulation, primary screen, cell-based, uHTS, fluorescence, H9c2 | AID 651582, 2012 | inhibition, % at 12.5 µM | 230,000 tested, 0.66% active | H9c2 cells, Nile Red lipid (TAG) fluorescence; cells loaded with 200 µM oleic acid;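 active = pattern-corrected inhibition of lipid staining of at least 50% with the nuclear-stain viability signal not falling by more than 50%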;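 also: 0% = DMSO wells and 100% = triacsin C control wells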
Efflux pump mplx: inhibitors of Candida efflux pumps in yeast, primary screen, S. cerevisiae, Nile Red, multiplex. S. cerevisiae Candida pump triplex. 330,000 tested, 0.44% active. inhibition, % at 10 µM;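 active = plate passing quality check with inhibition over a set limit, or well fluorescence over plate mean plus 4 SD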;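 also: Nile Red retained in pooled yeast measured as flow cytometry median fluorescence; 0% = buffer negative control and 100% = Enniatin B positive control; higher means more Nile Red kept so more efflux inhibition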
NPR1 activator: GC-A stimulated cGMP production enhancers – HEK293 GC-A cells, cGMP TR-FRET, EC30 ANP, primary screen; Atrial natriuretic peptide receptor 1 (Homo sapiens), P16066; 0% at EC30 ANP, 100% saturating ANP; activation, % at 10 µM; 370,000 tested, 0.14% active; AID 1671463, 2021; in the data active = activation above about 40%
Bfl-1 A1 inh: caspase 3/7 activation in MEF A1-2A-BIM cells, primary screen, A1 inhibitor project, cell-based, luminescence, HTS; Caspase-Glo 3/7 luminescence, 3 h; percent of clofoctol response, vehicle zero; caspase activation, % (concentration not given with the values); 330,000 tested, 0.066% active; AID 2462, 2010;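 active = over half of replicate activation scores above 10%, or exactly half above 10 with the replicate mean above 10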
HSV augment: enhancers of HSV replication in host cells, fold increase, host cell viability. 220,000 tested, 0.005% active. HSV replication augmentation in cells. AID 1956, 2009. maximum fold increase; in the data active = maximum fold increase above about 1.5; tested in PC3 cells
* hit, by the source's call; i = inactive; · = not tested or not shown. Compounds with a hit are over-represented: about 1% of the library has one in this group of screens.

SMILES	GC-B act	TAG inh	Efflux pump mplx	NPR1 activator	Bfl-1 A1 inh	HSV augment
CCOc1c(Cl)cc(CNc2ccc(N3CCCC3)cc2)cc1OC	-11	60*	·	-9	·	i
CC(C)(C)C(=O)COC(=O)c1ccc(N)c([N+](=O)[O-])c1	7	6	0	3	0	i
Cc1ccc(Nc2c(-c3cccnc3)nc3ccc(Br)cn23)cc1	44*	-1	0	45*	-1	i
COC(=O)[C@]12C[C@H](CC(=O)NCCC(C)C)C(=O)N(Cc3ccc(Cl)cc3Cl)C1=C[C@H](COCc1ccccc1)O[C@@H]2C	0	·	·	-2	·	·
O=Cc1coc2c(ccc3ccccc32)c1=O	·	·	1.9*	·	0	·
Cc1cc(N=Cc2c(O)n(-c3ccc(C)c(C)c3)c(=O)c3ccccc23)no1	2	·	·	3	·	i
CC1=CC(C)(C)Nc2ccc(OC(=O)CCN3C(=O)c4ccccc4C3=O)cc21	2	54*	0	-2	1	i
Clc1ccc(OCCSc2ncccn2)c(Br)c1	0	-2	0	49*	-3	i
COc1ccc(Oc2c(-c3ccc(O)cc3O)n[nH]c2C)cc1	1	1	0	44*	1	i
CC1=C(C(=O)N2CCOCC2)C(c2ccc(Cl)cc2)NC(=S)N1 (centres undefined)	61*	·	0	54*	0	i
O=C(Nc1ccc(Cl)cc1)c1nc[nH]c1C(=O)NCCCCNC(=O)c1[nH]cnc1C(=O)Nc1ccc(Cl)cc1	-14	110*	0	-4	0	·
COc1ccc(CNC(=O)c2c(C)oc3c2C(=O)c2ccccc2C3=O)cc1	-10	101*	0	-9	-1	i
CCCn1cnc2c(Sc3c([N+](=O)[O-])ncn3C)nc(N)nc21	8	2	·	2	·	·
N[C@H]1CC[C@@H]2SC[C@@H](C(=O)O)N2C1=O	2	·	·	0	·	·
O=C(CCl)Nc1ccccc1Sc1ccc(Cl)cc1	-3	·	0	45*	0	i
c1ccc(Cc2nn3c(Cn4nnc5ccccc54)nnc3s2)cc1	4	·	0	6	21*	·
COc1cc(Cl)ccc1OCc1cc(C(=O)N[C@H]2CCCCNC2=O)no1	3	·	0	60*	-1	·
COc1ccccc1-c1cc(C(F)(F)F)nc(S(=O)(=O)CCCC(=O)N2CCOCC2)n1	4	47	0	70*	6.1*	i
CCN=C1S/C(=C\c2ccc(N3CCOCC3)cc2C)C(=O)N1CC	-4	-7	0	-4	0	i
FC(F)(F)Oc1cccc(Cn2ccc3ccc(-c4ccc5ccn(Cc6cccc(OC(F)(F)F)c6)c5c4)cc32)c1	-7	·	·	1	·	·
CC1CCc2nc(NC(=O)c3cc(C(C)(C)C)nn3C)sc2C1 (centres undefined)	-8	24	0	4	0	i
CCCCCCSc1cc(-c2nc3cnccn3c2NCc2ccccc2)ccc1OC	·	-13	0.8*	·	-1	·
COc1cccc(OC)c1C(=O)NC(=S)Nc1ccc2c(c1)C(=O)N(C)C2=O	10	-3	0	2	1	i
O=c1cc(N2CCN(c3ccnc4cc(Cl)ccc34)CC2)[nH]c(=O)n1C1CCCCC1	-7	·	·	-6	·	·
O=C(C(=Cc1ccc(F)cc1)c1ccccc1)c1ccc(O)cc1	3	-16	·	68*	·	·
CCC(C)(C)NC(=O)C(c1cccs1)N(C(=O)c1ccn[nH]1)c1cccc(OC)c1 (centres undefined)	-8	-5	0	-14	1	i
CCNC(=S)N/N=C/c1cn(Cc2ccccc2F)c2ccccc12	44*	·	0	41*	0	i
CN(Cc1ccccc1F)C(=O)Cn1c(-c2cncs2)nc2ccccc21	1	·	·	1	·	·
COc1ccc(/C=C2/C(=O)N(c3ccccc3)N=C2C)cc1	·	-9	0	·	0	·
Oc1ccccc1-c1nc2c3ccccc3c3ccccc3c2[nH]1	-8	·	0	6	0	i
